# From PubChem BioAssay
# CYP2C9 activ = activators of human CYP2C9. activation factor at 5 µM. P11712. actives 1.4% (n = 96,000). recombinant CYP2C9, luciferin-H conversion, luminescence; active compounds read high; factor 1 = untreated enzyme, 0 = blocked;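 active = activation factor of 2 or more for CYP2C9 at a 5 µM dose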;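 note: 0 = sulfaphenazole-blocked wells and 1 = vehicle-only wells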
# CYP2C19 activ = activators of human cytochrome P450 2C19; recombinant CYP2C19, luciferin-H EGE luminescence; active compounds read high; 0 = fully inhibited enzyme, 1 = untreated enzyme; activation factor at 5 µM; 96,000 tested, under 10 active; AID 1025;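 active = activation factor of at least 2 at 5 µM in the primary screen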;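 note: 0 = wells with 2.5 mM tranylcypromine and 1 = vehicle-only wells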
# CYP2C19 inh = inhibitors of human CYP2C19. P33261. CYP2C19 Supersomes, luciferin-H EGE luminescence, 30 min. inhibition, % at 5 µM. actives 21% (n = 96,000). AID 778;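 active = CYP2C19 inhibition above a set limit at 5 µM in the primary screen, cut at about 50% in these data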;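 note: plate controls were negative control wells for no effect and 2.5 mM tranylcypromine positive control for full effect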
# Cav32 inh = human Cav3.2 channel inhibition, primary screen; B-score at 10 µM; Cav3.2-expressing cells, Fluo-4 calcium fluorescence FDSS; active compounds read low; AID 449739; actives 4% (n = 100,000);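 active = single-dose well whose peak fluorescence ratio is a statistical outlier from its plate by either plate-standardised score or position-corrected B-score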
# CYP2C9 inh = human CYP2C9 inhibition; P11712; CYP2C9 Supersomes, luciferin-H conversion, luminescence; inhibition, % at 5 µM; actives 20% (n = 96,000);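 active = blocking of liver enzyme CYP2C9 beyond about 50% at 5 µM, limit read from the data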
# Starred values were filed as active, the others as inactive; / = not tested or not shown. A selection: hits, their analogues and other compounds. The true share with any hit is near 27%.
SMILES,CYP2C9 activ,CYP2C19 activ,CYP2C19 inh,Cav32 inh,CYP2C9 inh
CCOc1ccc(NC(=O)CN(C)CC(=O)NC2CCCc3ccccc32)cc1OCC (stereo not given),0.1,0.8,23,0.25,86*
O=C(CC1COc2ccccc2O1)NCCc1ccccc1 (stereo not given),0.6,0.5,54*,-0.0084,42
Cn1c(=O)c2c(nc(CN3CCC(C(N)=O)CC3)n2Cc2ccccc2Cl)n(C)c1=O,0.9,1,-2,0.73,6
Cc1cc(C)n(C(=O)C23CC4CC(CC(C4)C2)C3)n1,1,1,-3,-5.6*,3
CN(C)c1ccc(NC(=O)CN2CCN(S(=O)(=O)c3cc(Cl)ccc3Cl)CC2)cc1,1.5,0.7,32,-4.1*,-49
Cc1cccc(NC(=O)C2CCN(S(=O)(=O)c3cccc4cccnc34)CC2)n1,2.3*,0.2,78*,0.84,-128
COc1ccccc1C1NC(c2ccccc2OC)C(C)C(=O)C1C (stereo not given),0.3,0,100*,-0.13,67*
COc1ccccc1NC(=O)c1cccc(S(=O)(=O)N2CCOCC2)c1,1,1,3,/,0
Cn1c(COc2ccccc2)nnc1SCC(=O)c1cccc([N+](=O)[O-])c1,0.7,0.9,8,-0.14,33
C=CCN1N=C(c2ccc(Cl)s2)CSC1=O,0.6,0.3,72*,-3,39
N#Cc1ccccc1CSc1ccccn1,1,0.4,56*,0.009,5
COc1ccccc1N1CCN(C(=O)CSc2nc3ccccc3o2)CC1,0.7,0.4,64*,0.095,34
CCOC(=O)Cc1csc(NC(=O)c2ccc(OC)c(OC)c2)n1,0.8,0.8,17,0.72,22
COc1cccc(N(CC(=O)NCc2cccnc2)S(C)(=O)=O)c1,0.9,0.6,44,1.3,11
COc1ccc(OC)c(C2C(C(=O)c3cccs3)=C(O)C(=O)N2CCN(C)C)c1 (stereo not given),1,1.1,-6,-0.2,-3
O=C(Nc1nc2ccc(S(=O)(=O)N3CCCCC3)cc2s1)c1cccnc1,0.7,0.9,7,-0.34,33
CN(C)S(=O)(=O)c1cccc2nsnc12,0.9,0.8,16,0.53,12
Cc1ccccc1-n1c(Cn2c(=O)sc3ccccc32)nnc1SCC(=O)NCC1CCCO1 (stereo not given),0.5,0.9,15,1.2,50*
CC1Cc2ccccc2N1S(=O)(=O)c1cccc(C(=O)OCC(=O)NC2CCS(=O)(=O)C2)c1 (stereo not given),0.4,0.4,60*,0.086,63*
Cc1cccc(-c2nc(NCCCN3CCOCC3)c3ccccc3n2)c1,0.2,0.4,60*,1.4,84*
COC(=O)c1c(C)n(-c2ccc(C)cc2)c2ccc(O)cc12,0.7,0.5,53*,1.1,25
CC(C)NC(=O)NC(=O)COc1cccc2c1OC(C)(C)C2,0.7,0.1,93*,-0.14,32
O=S(=O)(c1cccs1)n1nnc2ccccc21,1.9,0.9,5,0.59,-87
CC(C)(C)C(=O)NCCCc1ccccc1,0.9,0.7,32,0.43,13
CS(=O)(=O)N1CCN(c2ccccc2NC(=O)Cc2ccc(Cl)cc2)CC1,0.7,0.9,14,-1.5,32
SMILES,CYP2C9 activ,CYP2C19 activ,CYP2C19 inh,Cav32 inh,CYP2C9 inh
O=C1Cc2ccccc2C(c2ccc(Br)cc2)N1 (stereo not given),0.3,0,100*,0.02,71*
C=CCNC(=O)c1onc(CSc2cccc(Cl)c2)c1C(=O)O,0.3,0.9,12,-0.0088,68*
COc1ccc(OC)c(NC(=O)CCNS(=O)(=O)c2cccs2)c1,/,/,/,0.42,/
C=C(C)C(=O)Nc1cccc(C2=NOC3(C2)C[C@H](C(N)=O)N(C(=O)/C=C/C)C3)c1 (stereo not given in full),/,/,/,0.66,/
N#CC1=C(N)N(c2ccccc2)C(c2ccccc2)C1(C#N)C#N (stereo not given),0.4,0.7,29,-1.5,55*
Cc1cc2nc(C(F)(F)F)[nH]c(=O)n2n1,1.1,1,-4,1.1,-10
CCn1c(SCC(=O)Nc2ccc(OCc3ccccc3)cc2)nnc1-c1ccco1,0.7,0.9,7,-1.1,28
CCOC(=O)c1ccc(N2CC(O)=C(c3nc4ccccc4c(=O)[nH]3)C2=N)cc1,1.4,0.6,41,1.9,-42
CCc1nc2ccccc2c(NC(=O)CN2CCC(C)CC2)c1C,1,0.9,6,-0.053,0
Nc1nc2n(n1)C(c1cccc(Cl)c1)CC(c1ccc(F)cc1)N2 (stereo not given),0.9,0.1,89*,0.64,14
CCCCc1nc(NCCNC(=O)c2ccco2)c(C#N)c2c1CSC(C)(C)C2,0.1,0.3,68*,-5.8*,93*
Cc1ccc(S(=O)(=O)N2CCN(c3nc(C(C)C)c4c(c3C#N)CC(C)(C)OC4)CC2)cc1,0.1,0.3,68*,-2.6,95*
Cc1nn(C)c(C)c1/C=N/O,1.2,1.1,-14,-0.081,-21
COc1ccc(CCNc2oc(COc3ccc(F)cc3)nc2C#N)cc1,0.3,0.5,53*,-3.5,70*
CCn1c(CN2CCN(c3ccc(Cl)cc3)CC2)nc2ccccc21,/,/,/,-6.7*,/
O=C(Nc1nncs1)c1ccc(S(=O)(=O)c2ccccc2)cc1,0.4,1.2,-19,-0.083,60*
CCOc1ccc(N(CC(=O)NC2CCCCC2)C(=O)CNC(=O)c2ccco2)cc1,/,/,/,-2.6,/
CC(=O)Nc1ccc(S(=O)(=O)Nc2ccc(NC(=O)c3ccco3)cc2)cc1,0.8,1,-1,0.45,20
CN1CC(c2ccccn2)C2(SC(=S)N(Cc3ccccc3)C2=O)C12C(=O)Nc1ccccc12 (stereo not given),0.7,0.6,41,-4.8*,34
C=CCCC(=O)Nc1nc(C)c(-c2csc(Nc3cccc(OC)c3)n2)s1,0.5,0.9,13,-0.55,49
O=C(c1ccco1)N1CCN(CC2CC3C=CC2C3)CC1 (stereo not given),1.1,0.9,10,-0.06,-7
N#CC1=C2SCN(Cc3ccccc3)CN2C(=O)CC1c1ccc2c(c1)OCO2 (stereo not given),0.4,0.5,54*,-0.025,59*
CCN(CC)S(=O)(=O)c1ccc(Cl)c(C(=O)NC2CCCC2)c1,0.9,0.8,21,0.42,12
COC(=O)c1cc2occc2n1CC(=O)Nc1ccc(OC)c(OC)c1,0.8,0.7,33,0.047,16
O=C(Nc1ccncc1)c1ccc2c(c1)OCCO2,0.5,0.2,77*,0.022,50*
O=C(CN1C(=O)COc2ccccc21)N(Cc1ccc2c(c1)OCO2)CC1CCCO1 (stereo not given),0.9,0.9,14,1,14
Cc1ccc(C(=O)N2CCN(c3ccc(NC(=S)NC(=O)Cc4ccccc4)cc3)CC2)cc1,0.5,0.7,30,0.26,52*
